Where two headings read alike, the source gives them in different places.
Assays:
Conditions in all cases: read-out: apparent Kd, n = 1
AXL = test system: AXL
CAMKK2 = test system: CAMKK2
CDC7 = test system: CDC7
CDK4 = test system: CDK4
DYRK1A = test system: DYRK1A
ERCC2 = test system: ERCC2
MAP2K5 = test system: MAP2K5
MAP4K4 = test system: MAP4K4
MAPK9 = test system: MAPK9
PIM3 = test system: PIM3
PRKCA = test system: PRKCA
PRKX = test system: PRKX
RPS6KA3 = test system: RPS6KA3
[1] = compound concentrations:100 nM and 1000 nM (sheet 'Lestaurtinib' of Supplementary Table 1),run:Lestaurtinib_02443_R3,Plate:MR009
[2] = compound concentrations:100 nM and 1000 nM (sheet 'Lestaurtinib' of Supplementary Table 1),run:Lestaurtinib_02487_R1,Plate:MR012
[3] = compound concentrations:100 nM and 1000 nM (sheet 'Lestaurtinib' of Supplementary Table 1),run:Lestaurtinib_02496_R3,Plate:MR013
[4] = compound concentrations:100 nM and 1000 nM (sheet 'Lestaurtinib' of Supplementary Table 1),run:Lestaurtinib_02572_R1,Plate:MR015
[5] = compound concentrations:100 nM and 1000 nM (sheet 'Lestaurtinib' of Supplementary Table 1),run:Lestaurtinib_02724_R3,Plate:MR021
[6] = compound concentrations:100 nM and 1000 nM (sheet 'Lestaurtinib' of Supplementary Table 1),run:Lestaurtinib_02339_R2,Plate:MR001
[7] = compound concentrations:100 nM and 1000 nM (sheet 'Lestaurtinib' of Supplementary Table 1),run:Lestaurtinib_02437_R3,Plate:MR007
[8] = compound concentrations:100 nM and 1000 nM (sheet 'Lestaurtinib' of Supplementary Table 1),run:Lestaurtinib_02473_R3,Plate:MR010
[9] = compound concentrations:100 nM and 1000 nM (sheet 'Lestaurtinib' of Supplementary Table 1),run:Lestaurtinib_02496_R2,Plate:MR013
[10] = compound concentrations:100 nM and 1000 nM (sheet 'Lestaurtinib' of Supplementary Table 1),run:Lestaurtinib_02381_R2,Plate:MR004
[11] = compound concentrations:100 nM and 1000 nM (sheet 'Lestaurtinib' of Supplementary Table 1),run:Lestaurtinib_02748_R3,Plate:MR024
[12] = compound concentrations:100 nM and 1000 nM (sheet 'Lestaurtinib' of Supplementary Table 1),run:Lestaurtinib_02752_R2,Plate:MR025
[13] = compound concentrations:100 nM and 1000 nM (sheet 'Lestaurtinib' of Supplementary Table 1),run:Lestaurtinib_02896_R1,Plate:MR030
[14] = compound concentrations:100 nM and 1000 nM (sheet 'Lestaurtinib' of Supplementary Table 1),run:Lestaurtinib_03260_R2,Plate:MR033
[15] = compound concentrations:100 nM and 1000 nM (sheet 'Lestaurtinib' of Supplementary Table 1),run:Lestaurtinib_02438_R1,Plate:MR008
[16] = compound concentrations:100 nM and 1000 nM (sheet 'Lestaurtinib' of Supplementary Table 1),run:Lestaurtinib_02443_R2,Plate:MR009
[17] = compound concentrations:100 nM and 1000 nM (sheet 'Lestaurtinib' of Supplementary Table 1),run:Lestaurtinib_02482_R3,Plate:MR011
[18] = compound concentrations:100 nM and 1000 nM (sheet 'Lestaurtinib' of Supplementary Table 1),run:Lestaurtinib_02381_R3,Plate:MR004
[19] = compound concentrations:100 nM and 1000 nM (sheet 'Lestaurtinib' of Supplementary Table 1),run:Lestaurtinib_02566_R1,Plate:MR014
[20] = compound concentrations:100 nM and 1000 nM (sheet 'Lestaurtinib' of Supplementary Table 1),run:Lestaurtinib_02766_R1,Plate:MR027
[21] = compound concentrations:100 nM and 1000 nM (sheet 'Lestaurtinib' of Supplementary Table 1),run:Lestaurtinib_02381_R1,Plate:MR004
[22] = compound concentrations:100 nM and 1000 nM (sheet 'Lestaurtinib' of Supplementary Table 1),run:Lestaurtinib_02473_R2,Plate:MR010
[23] = compound concentrations:100 nM and 1000 nM (sheet 'Lestaurtinib' of Supplementary Table 1),run:Lestaurtinib_02724_R1,Plate:MR021
[24] = compound concentrations:100 nM and 1000 nM (sheet 'Lestaurtinib' of Supplementary Table 1),run:Lestaurtinib_02748_R1,Plate:MR024

## Lestaurtinib
AXL; [1]
  potency estimated from few doses: 2.13 µM
AXL; [2]
  potency estimated from few doses: 0.6 µM
AXL; [3]
  potency estimated from few doses: 2.23 µM
AXL; [4]
  potency estimated from few doses: 1.42 µM
AXL; [5]
  potency estimated from few doses: 1.34 µM
CAMKK2; [6]
  potency estimated from few doses: 1.82 µM
CAMKK2; [7]
  potency estimated from few doses: 0.149 µM
CAMKK2; [8]
  potency estimated from few doses: 1.93 µM
CAMKK2; [2]
  potency estimated from few doses: 0.596 µM
CAMKK2; [9]
  potency estimated from few doses: 2.18 µM
CAMKK2; compound concentrations:100 nM and 1000 nM (sheet 'Lestaurtinib' of Supplementary Table 1),run:Lestaurtinib_02566_R2,Plate:MR014
  potency estimated from few doses: 1.96 µM
CAMKK2; [4]
  potency estimated from few doses: 1.81 µM
CDC7; compound concentrations:100 nM and 1000 nM (sheet 'Lestaurtinib' of Supplementary Table 1),run:Lestaurtinib_02367_R1,Plate:MR003
  potency estimated from few doses: 1.4 µM
CDC7; compound concentrations:100 nM and 1000 nM (sheet 'Lestaurtinib' of Supplementary Table 1),run:Lestaurtinib_02367_R3,Plate:MR003
  potency estimated from few doses: 1 µM
CDC7; [10]
  potency estimated from few doses: 1.53 µM
CDC7; [8]
  potency estimated from few doses: 2.08 µM
CDC7; [11]
  potency estimated from few doses: 1.65 µM
CDC7; compound concentrations:100 nM and 1000 nM (sheet 'Lestaurtinib' of Supplementary Table 1),run:Lestaurtinib_02752_R1,Plate:MR025
  potency estimated from few doses: 1.24 µM
CDC7; [12]
  potency estimated from few doses: 1.76 µM
CDC7; compound concentrations:100 nM and 1000 nM (sheet 'Lestaurtinib' of Supplementary Table 1),run:Lestaurtinib_02795_R3,Plate:MR022
  potency estimated from few doses: 1.51 µM
CDC7; [13]
  potency estimated from few doses: 0.591 µM
CDC7; compound concentrations:100 nM and 1000 nM (sheet 'Lestaurtinib' of Supplementary Table 1),run:Lestaurtinib_02896_R2,Plate:MR030
  potency estimated from few doses: 1.33 µM
CDC7; [14]
  potency estimated from few doses: 1.69 µM
CDK4; compound concentrations:100 nM and 1000 nM (sheet 'Lestaurtinib' of Supplementary Table 1),run:Lestaurtinib_02367_R2,Plate:MR003
  potency estimated from few doses: 2.19 µM
CDK4; compound concentrations:100 nM and 1000 nM (sheet 'Lestaurtinib' of Supplementary Table 1),run:Lestaurtinib_02407_R2,Plate:MR005
  potency estimated from few doses: 1.65 µM
CDK4; [15]
  potency estimated from few doses: 2.24 µM
CDK4; compound concentrations:100 nM and 1000 nM (sheet 'Lestaurtinib' of Supplementary Table 1),run:Lestaurtinib_02438_R3,Plate:MR008
  potency estimated from few doses: 2.25 µM
CDK4; [16]
  potency estimated from few doses: 2.23 µM
CDK4; [17]
  potency estimated from few doses: 2.22 µM
CDK4; compound concentrations:100 nM and 1000 nM (sheet 'Lestaurtinib' of Supplementary Table 1),run:Lestaurtinib_02606_R1,Plate:MR019
  potency estimated from few doses: 1.72 µM
CDK4; [5]
  potency estimated from few doses: 1.99 µM
CDK4; compound concentrations:100 nM and 1000 nM (sheet 'Lestaurtinib' of Supplementary Table 1),run:Lestaurtinib_02766_R2,Plate:MR027
  potency estimated from few doses: 1.37 µM
CDK4; [13]
  potency estimated from few doses: 1.4 µM
DYRK1A; [6]
  potency estimated from few doses: 2.31 µM
DYRK1A; [18]
  potency estimated from few doses: 0.82 µM
DYRK1A; [16]
  potency estimated from few doses: 1.58 µM
DYRK1A; [19]
  potency estimated from few doses: 1.58 µM
DYRK1A; compound concentrations:100 nM and 1000 nM (sheet 'Lestaurtinib' of Supplementary Table 1),run:Lestaurtinib_02577_R2,Plate:MR016
  potency estimated from few doses: 1.67 µM
DYRK1A; [5]
  potency estimated from few doses: 0.987 µM
DYRK1A; [20]
  potency estimated from few doses: 1.76 µM
DYRK1A; [13]
  potency estimated from few doses: 1.69 µM
DYRK1A; compound concentrations:100 nM and 1000 nM (sheet 'Lestaurtinib' of Supplementary Table 1),run:Lestaurtinib_03172_R3,Plate:MR031
  potency estimated from few doses: 1.44 µM
ERCC2; [7]
  potency estimated from few doses: 1.32 µM
ERCC2; [2]
  potency estimated from few doses: 0.161 µM
ERCC2; [9]
  potency estimated from few doses: 1.44 µM
ERCC2; [3]
  potency estimated from few doses: 1.59 µM
ERCC2; compound concentrations:100 nM and 1000 nM (sheet 'Lestaurtinib' of Supplementary Table 1),run:Lestaurtinib_02572_R2,Plate:MR015
  potency estimated from few doses: 0.261 µM
MAP2K5; compound concentrations:100 nM and 1000 nM (sheet 'Lestaurtinib' of Supplementary Table 1),run:Lestaurtinib_02364_R1,Plate:MR002
  potency estimated from few doses: 2.24 µM
MAP2K5; [21]
  potency estimated from few doses: 1.34 µM
MAP2K5; [10]
  potency estimated from few doses: 2.42 µM
MAP2K5; compound concentrations:100 nM and 1000 nM (sheet 'Lestaurtinib' of Supplementary Table 1),run:Lestaurtinib_02437_R1,Plate:MR007
  potency estimated from few doses: 2.43 µM
MAP2K5; [22]
  potency estimated from few doses: 2.44 µM
MAP2K5; [17]
  potency estimated from few doses: 2.35 µM
MAP2K5; [19]
  potency estimated from few doses: 1.96 µM
MAP2K5; [5]
  potency estimated from few doses: 1.79 µM
MAP2K5; [11]
  potency estimated from few doses: 1.82 µM
MAP2K5; [20]
  potency estimated from few doses: 2.21 µM
MAP4K4; [10]
  potency estimated from few doses: 2.24 µM
MAP4K4; compound concentrations:100 nM and 1000 nM (sheet 'Lestaurtinib' of Supplementary Table 1),run:Lestaurtinib_02438_R2,Plate:MR008
  potency estimated from few doses: 1.43 µM
MAP4K4; [16]
  potency estimated from few doses: 1.7 µM
MAP4K4; [22]
  potency estimated from few doses: 1.82 µM
MAP4K4; compound concentrations:100 nM and 1000 nM (sheet 'Lestaurtinib' of Supplementary Table 1),run:Lestaurtinib_02482_R2,Plate:MR011
  potency estimated from few doses: 1.42 µM
MAPK9; [1]
  potency estimated from few doses: 1.3 µM
MAPK9; [19]
  potency estimated from few doses: 1.99 µM
MAPK9; [4]
  potency estimated from few doses: 1.72 µM
MAPK9; compound concentrations:100 nM and 1000 nM (sheet 'Lestaurtinib' of Supplementary Table 1),run:Lestaurtinib_02584_R3,Plate:MR017
  potency estimated from few doses: 2.26 µM
MAPK9; compound concentrations:100 nM and 1000 nM (sheet 'Lestaurtinib' of Supplementary Table 1),run:Lestaurtinib_02624_R1,Plate:MR020
  potency estimated from few doses: 1.41 µM
MAPK9; [23]
  potency estimated from few doses: 2.24 µM
MAPK9; compound concentrations:100 nM and 1000 nM (sheet 'Lestaurtinib' of Supplementary Table 1),run:Lestaurtinib_02752_R3,Plate:MR025
  potency estimated from few doses: 2.18 µM
MAPK9; [13]
  potency estimated from few doses: 2.12 µM
MAPK9; compound concentrations:100 nM and 1000 nM (sheet 'Lestaurtinib' of Supplementary Table 1),run:Lestaurtinib_03172_R1,Plate:MR031
  potency estimated from few doses: 1.9 µM
MAPK9; compound concentrations:100 nM and 1000 nM (sheet 'Lestaurtinib' of Supplementary Table 1),run:Lestaurtinib_03260_R1,Plate:MR033
  potency estimated from few doses: 1.69 µM
PIM3; [24]
  potency estimated from few doses: 0.611 µM
PIM3; compound concentrations:100 nM and 1000 nM (sheet 'Lestaurtinib' of Supplementary Table 1),run:Lestaurtinib_02748_R2,Plate:MR024
  potency estimated from few doses: 0.656 µM
PIM3; [11]
  potency estimated from few doses: 1.43 µM
PIM3; [12]
  potency estimated from few doses: 0.795 µM
PIM3; [14]
  potency estimated from few doses: 0.945 µM
PRKCA; [21]
  potency estimated from few doses: 2.07 µM
PRKCA; [18]
  potency estimated from few doses: 2.4 µM
PRKCA; compound concentrations:100 nM and 1000 nM (sheet 'Lestaurtinib' of Supplementary Table 1),run:Lestaurtinib_02443_R1,Plate:MR009
  potency estimated from few doses: 1.99 µM
PRKCA; [1]
  potency estimated from few doses: 2.45 µM
PRKCA; [2]
  potency estimated from few doses: 1.72 µM
PRKCA; [5]
  potency estimated from few doses: 1.76 µM
PRKCA; [24]
  potency estimated from few doses: 2.32 µM
PRKX; [10]
  potency estimated from few doses: 1.49 µM
PRKX; compound concentrations:100 nM and 1000 nM (sheet 'Lestaurtinib' of Supplementary Table 1),run:Lestaurtinib_02487_R2,Plate:MR012
  potency estimated from few doses: 2.11 µM
PRKX; compound concentrations:100 nM and 1000 nM (sheet 'Lestaurtinib' of Supplementary Table 1),run:Lestaurtinib_02487_R3,Plate:MR012
  potency estimated from few doses: 1.35 µM
PRKX; compound concentrations:100 nM and 1000 nM (sheet 'Lestaurtinib' of Supplementary Table 1),run:Lestaurtinib_02768_R1,Plate:MR028
  potency estimated from few doses: 2.23 µM
PRKX; compound concentrations:100 nM and 1000 nM (sheet 'Lestaurtinib' of Supplementary Table 1),run:Lestaurtinib_02802_R3,Plate:MR029
  potency estimated from few doses: 1.97 µM
RPS6KA3; compound concentrations:100 nM and 1000 nM (sheet 'Lestaurtinib' of Supplementary Table 1),run:Lestaurtinib_02339_R3,Plate:MR001
  potency estimated from few doses: 1.51 µM
RPS6KA3; [15]
  potency estimated from few doses: 1.84 µM
RPS6KA3; [1]
  potency estimated from few doses: 1.65 µM
RPS6KA3; [2]
  potency estimated from few doses: 1.15 µM
RPS6KA3; compound concentrations:100 nM and 1000 nM (sheet 'Lestaurtinib' of Supplementary Table 1),run:Lestaurtinib_02577_R1,Plate:MR016
  potency estimated from few doses: 1.76 µM
RPS6KA3; [23]
  potency estimated from few doses: 1.53 µM

From publication PMC11062922 (Nature Chemical Biology, 2023)
